From PubChem
Hits are enriched below; roughly 2.8% of the tested compounds scored in any of these assays.
SENP6 block = blocks the human protease SENP6; Q9GZR1; Recombinant SENP6 catalytic domain, aminoluciferin luminescence; inhibition, % at 10 µM; 330,000 compounds, 1.8% hits; AID 2599;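 active = inhibition above about 50% at the single tested dose, limit read from the data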
SENP7 block = blocks the human protease SENP7. recombinant SENP7, Z-RLRGG-aminoluciferin luminescence, 40 min. inhibition, % at 5 µM. 330,000 compounds, 1.5% hits. AID 434973;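 active = inhibition above about 50% at the single test dose, limit read from the data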
SENP8 block-1 = SENP8 protease inhibition. Q96LD8. inhibition, % at 10 µM. 330,000 compounds, 1.2% hits. purified SENP8, Z-RLRGG-aminoluciferin cleavage, luminescence; in the data active = inhibition above about 50%
SENP8 block-2 = inhibitors of human SENP8 protease; Q96LD8; recombinant SENP8, Nedd8 substrate fluorescence; inhibition, % at 20 µM; 360,000 compounds, 0.64% hits; in the data active = inhibition mostly above about 40%, no sharp cut-off; inactive = mostly below about 27%
HSP90 refold inh = inhibitors of HSP90 luciferase refolding in rabbit reticulocyte lysate; inhibition, % at 5.6 µM; 290,000 compounds, 0.91% hits; luciferase refolding luminescence, 3 h;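 active = inhibition above the screen-wide mean plus 3 SD, computed separately per campaign, cut at about 16% in these data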;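 also: inhibitors lower the luminescence because luciferase stays unfolded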
Platelet DG rel = modulates dense granule release in human platelets; human platelet-rich plasma, SFLLRN dense granule ATP release, luminescence; inhibition, %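 (compounds screened at 7.5 µM in platelet-rich plasma)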; 300,000 compounds, 0.22% hits;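 active = mean replicate score, as percent of positive control, at or above 50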
HSP90 confirm = HSP90 inhibition, confirmation assay. shares compounds with HSP90 refold inh. rabbit reticulocyte lysate, luciferase refolding luminescence, 3 h. inhibition, % at 5.9 µM. 2,300 compounds, 64% hits. AID 1846; in the data active = inhibition above about 18%
luciferase ctr = firefly luciferase inhibition, HSP90 counter-screen | purified native firefly luciferase, luminescence | 2,300 compounds, 48% hits | inhibition, % at 5.9 µM | shares compounds with HSP90 refold inh;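 active = inhibition above the mean inhibition of all tested sample wells plus 3 SD, cut at about 10% in these data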
Target sequence (P08659 whole entry, looked up): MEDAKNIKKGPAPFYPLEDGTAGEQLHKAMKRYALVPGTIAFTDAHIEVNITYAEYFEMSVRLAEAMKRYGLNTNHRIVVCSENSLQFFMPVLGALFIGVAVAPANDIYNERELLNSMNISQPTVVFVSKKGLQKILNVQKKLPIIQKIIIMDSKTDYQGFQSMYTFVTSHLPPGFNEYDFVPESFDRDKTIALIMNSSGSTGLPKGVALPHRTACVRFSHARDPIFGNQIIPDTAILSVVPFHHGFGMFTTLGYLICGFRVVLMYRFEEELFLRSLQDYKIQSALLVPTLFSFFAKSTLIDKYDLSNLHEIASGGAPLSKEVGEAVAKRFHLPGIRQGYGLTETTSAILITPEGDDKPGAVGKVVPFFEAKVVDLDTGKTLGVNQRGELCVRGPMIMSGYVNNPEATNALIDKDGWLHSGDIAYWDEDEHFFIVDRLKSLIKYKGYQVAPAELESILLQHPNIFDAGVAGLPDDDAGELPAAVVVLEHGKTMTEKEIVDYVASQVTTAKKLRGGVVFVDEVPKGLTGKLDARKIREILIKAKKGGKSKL
SENP8 conf = confirmation of human SENP8 protease inhibitors. shares compounds with SENP7 block. Recombinant SENP8, Z-RLRGG-aminoluciferin luminescence, 60 min. inhibition, % at 12.5 µM. 6,200 compounds, 40% hits;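 active = mean inhibition across replicates above about 50%, limit read from the data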
SENP6 conf = confirmation of human SENP6 protease inhibitors; shares compounds with SENP7 block; recombinant SENP6, Z-RLRGG-aminoluciferin luminescence; inhibition, % at 12.5 µM; 6,200 compounds, 58% hits
SENP7 confirm = confirmation of human SENP7 protease inhibitors. shares compounds with SENP7 block. recombinant SENP7, Z-RLRGG-aminoluciferin luminescence, 40 min. inhibition, % at 12.5 µM. 6,200 compounds, 69% hits
Casp3 select = inhibits human caspase-3 in SENP selectivity test. 6,200 compounds, 60% hits. shares compounds with SENP7 block. purified caspase-3, Z-DEVD-aminoluciferin luminescence, 60 min. AID 488918. inhibition, % at 12.5 µM;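 active = mean inhibition above about 50%, limit read from the data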
Luc interf = luminescence interference (SENP counter-screen). shares compounds with SENP7 block. Pre-incubated SENP8/Z-RLRGG-aminoluciferin, luciferase luminescence interference. inhibition, % at 12.5 µM. 6,200 compounds, 39% hits;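 active = mean inhibition above about 50% when retested at one dose, limit read from the data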
Hits are given with their value; n = inactive; x = no result shown.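 The calls were made as follows, unless noted: active = mean inhibition above about 50% in the one-dose retest (limit read from the data); inactive = the rest.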

SMILES	SENP6 block	SENP7 block	SENP8 block-1	SENP8 block-2	HSP90 refold inh	Platelet DG rel	HSP90 confirm	luciferase ctr	SENP8 conf	SENP6 conf	SENP7 confirm	Casp3 select	Luc interf
Cc1cc(-n2cnnn2)cc(C)c1S(=O)(=O)N(C)c1ccccc1	n	n	n	n	n	n	x	x	x	x	x	x	x
O=C1/C(=C2/NCCN2C2CC(=O)N(c3ccccc3)C2=O)CC/C1=C\c1ccccc1 (stereo unspecified)	n	n	n	n	n	n	x	x	x	x	x	x	x
C[C@H](CO)N1C[C@H](C)[C@H](CN(C)S(=O)(=O)c2cccc(C#N)c2)OCc2cnnn2CCCC1=O	x	x	x	n	x	x	x	x	x	x	x	x	x
CC(C)(C)c1ccc(-c2nc3cc(N)ccc3o2)cc1	82.8	78.2	73.6	n	30.8	n	41.9	44.7	n	84.1	94.6	n	77.4
CCC(=O)Nc1cc(OC)c(NC(=S)Nc2ccccc2CC)cc1OC	x	x	x	n	x	x	x	x	x	x	x	x	x
Cc1ccc2nc(NC(=O)CCCC(=O)O)sc2c1	55.3	57.9	54.2	n	16.9	n	24.0	n	n	n	n	n	n
Cc1ccccc1NC(=O)Cc1nnc(SCC(=O)NC2=NCCS2)n1C	n	n	n	n	n	n	x	x	x	x	x	x	x
O=C(c1ccc2noc(-c3ccccc3)c2c1)N1CCN(c2ccccc2)CC1	n	n	n	n	x	x	x	x	x	x	x	x	x
O=C1C(=C2SCCCS2)CC/C1=C\c1ccc(F)cc1	95.0	99.0	95.7	n	53.8	n	92.5	86.2	n	68.4	62.7	83.6	n
CCOc1ccc(NC(=O)c2nn(C)cc2Br)cc1	n	n	n	n	n	n	x	x	x	x	x	x	x
Cc1cccc(S(=O)(=O)NC2CCCCCCC2)c1	n	n	n	n	n	n	x	x	x	x	x	x	x
COc1ccc(Cl)cc1C(=O)Nc1nc2ccccc2[nH]1	96	98	90	n	71	n	87	77	83	91	102	96	80
CC(C)c1ccc2oc(-c3ccc(N)cc3)nc2c1	94.1	93.1	86.3	n	22.6	n	49.6	46.3	94.5	94.8	100.2	68.9	93.6
Cc1ccnc(Nc2nc3ccccc3o2)n1	76.7	72.9	66.6	n	21.8	n	44.9	22.0	n	54.4	88.3	90.2	n
O=C(Oc1ccc2ccccc2c1Br)N1CCCCCC1	90	82	78	n	22	n	43	26	87	91	96	72	n
Cc1ccccc1C(=O)N1CCC(C(=O)N2CCN(S(=O)(=O)c3ccccc3F)CC2)CC1	n	n	n	n	n	n	x	x	x	x	x	x	x
CC(C)C(NC(=O)Nc1ccccc1)C(=O)Nc1cccc(S(=O)(=O)N(C)C)c1 (stereo unspecified)	n	n	n	n	n	n	x	x	x	x	x	x	x
Cc1ccc(NC(=O)O/N=C/c2c(C)nn(C(C)(C)C)c2C)cc1Cl	52.4	51.6	n	n	86.0	n	86.9	87.7	n	n	n	n	n
O=C(Nc1ccc2c(c1)OCCO2)c1ccc(Cl)cc1	81	73	59	n	19	n	25	15	n	75	92	76	n
CCc1ccc(C(=O)Nc2nc3ccccc3[nH]2)cc1	96	97	94	n	80	n	90	85	56	76	86	84	n
Clc1ccc(/C=C/c2nc3ccccc3[nH]2)c(Cl)c1	100	99	97	n	44	60	77	72	99	100	104	98	n
COc1cc2c(=O)n(Cc3ccccc3)c(=O)n(CC(=O)NCC3CCCO3)c2cc1OC (stereo unspecified)	n	n	n	n	n	n	x	x	x	x	x	x	x
COc1ccccc1/C=C/C=N/Nc1cccc(C(=O)O)c1	98	87	95	n	57	n	64	49	99	100	102	80	98
COc1ccccc1N(/N=C1\Sc2ccccc2C1=O)C(C)=O	91.7	n	78.8	n	70.7	n	75.9	34.3	n	82.6	66.3	n	n
CN(C)c1ccc(N=Nc2ccc(C(=O)O)cc2)cc1	93	87	86	n	31	n	53	84	89	91	101	73	58
SMILES	SENP6 block	SENP7 block	SENP8 block-1	SENP8 block-2	HSP90 refold inh	Platelet DG rel	HSP90 confirm	luciferase ctr	SENP8 conf	SENP6 conf	SENP7 confirm	Casp3 select	Luc interf
CCCCn1c(NC(=O)c2ccccc2Cl)c(C#N)c2nc3ccccc3nc21	96.0	70.2	93.9	n	58.7	n	45.7	n	75.8	89.7	78.2	n	n
Cc1ccc(-c2nc(N/N=C/c3ccncc3)c3ccccc3n2)cc1	88	89	89	n	47	109	80	56	n	n	n	n	n
O=C(Nc1cccc(O)c1)c1cc(-c2cccs2)on1	93.9	75.0	85.2	n	30.6	n	63.7	57.0	94.2	94.0	100.3	92.3	95.4
Cc1nc(-c2coc3cc(O)c(C)cc3c2=O)cs1	93	98	94	n	18	n	52	51	84	98	102	96	n
COc1ccccc1CNC(=O)c1cn(C)c2ccc(S(=O)(=O)N3CCCC3)cc2c1=O	n	n	n	n	n	n	x	x	x	x	x	x	x
CN(C1=NS(=O)(=O)N=C(N(C)c2ccccc2)O1)c1ccccc1	x	x	x	n	x	x	x	x	x	x	x	x	x
Cc1cc(C(=O)Nc2ccc(Cl)cc2)c(C)n1-c1ccccc1	93	91	89	n	81	n	81	80	91	98	102	88	n
Cc1ccc(C(=O)n2c(N)nc3ccccc32)cc1	86	97	91	n	60	n	89	83	90	95	101	96	66
CCCCNC1=CC(=O)C(=O)c2ccccc21	93	81	86	85	24	n	19	n	61	87	74	91	n
CN1C(=O)S/C(=C/c2ccc(OCc3cccc(C(=O)O)c3)cc2)C1=O	92.4	57.4	77.6	n	46.5	n	50.2	n	61.7	67.4	58.3	n	n
